According to the supplement of paper PMC6555819:

How the values were obtained:
Assay in all cases: PBM binding z-score (relative to random genomic background probes); higher = stronger binding; sequences stand for … in GC…GCGATTGACAGCGTAGAATGAAGG
[1] = tested on: FXR:RXRa (NR concentration 270 nM, RXRa partner concentration 90 nM)
How it was run: (§1)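 Custom Agilent 4×180K protein-binding microarrays carried double-stranded probes, each with a 34-nt variable region. These regions held direct-repeat seeds, single-nucleotide variants, half-site ablations and random human genomic background sequences. Ligand-free nuclear receptor dimers were incubated on the arrays for 1 h, antibodies against each partner (one per run) detected binding, and scanned fluorescence was regression-normalized. Binding z-scores take the random background probes as reference.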

[2] = tested on: LXRa:RXRa (NR concentration 270 nM, RXRa partner concentration 90 nM)
How it was run: as §1

[3] = tested on: LXRa homodimer (NR concentration 270 nM)
How it was run: as §1

[4] = tested on: LXRb:RXRa (NR concentration 270 nM, RXRa partner concentration 90 nM)
How it was run: as §1

[5] = tested on: LXRb homodimer (NR concentration 270 nM)
How it was run: as §1

[6] = tested on: PPARa:RXRa (NR concentration 270 nM, RXRa partner concentration 90 nM)
How it was run: as §1

[7] = tested on: PPARg:RXRa (NR concentration 180 nM, RXRa partner concentration 90 nM)
How it was run: as §1

[8] = tested on: PPARg:RXRa 270nM:90nM, anti-RXR (NR concentration 270 nM, RXRa partner concentration 90 nM)
How it was run: as §1

[9] = tested on: PPARg:RXRa 30nM:10nM, anti-RXR (NR concentration 30 nM, RXRa partner concentration 10 nM)
How it was run: as §1

[10] = tested on: PPARg:RXRa 90nM:30nM, anti-RXR (NR concentration 90 nM, RXRa partner concentration 30 nM)
How it was run: as §1

[11] = tested on: PPARg:RXRa DBDmut IVT, anti-RXR (DBD mutation: RXRa K156A/R161A, NR concentration 270 nM, RXRa partner concentration 90 nM)
How it was run: as §1

[12] = tested on: PPARg:RXRa IVT, anti-PPARg (NR concentration 270 nM, RXRa partner concentration 90 nM)
How it was run: as §1

[13] = tested on: PPARg DBDmut:RXRa IVT, anti-PPARg (DBD mutation: PPARg1 K132A/R137A, NR concentration 270 nM, RXRa partner concentration 90 nM)
How it was run: as §1

[14] = tested on: PPARg DBDmut IVT, anti-PPARg (DBD mutation: PPARg1 K132A/R137A, NR concentration 270 nM)
How it was run: as §1

[15] = tested on: PPARg homodimer (NR concentration 180 nM)
How it was run: as §1

[16] = tested on: PXR:RXRa (NR concentration 270 nM, RXRa partner concentration 90 nM)
How it was run: as §1

[17] = tested on: PXR homodimer (NR concentration 270 nM)
How it was run: as §1

[18] = tested on: RARa:RXR (NR concentration 270 nM, RXRa partner concentration 90 nM)
How it was run: as §1

[19] = tested on: RARa homodimer (NR concentration 270 nM)
How it was run: as §1

[20] = tested on: RARb:RXRa (NR concentration 270 nM, RXRa partner concentration 90 nM)
How it was run: as §1

Row | Sequence | PBM binding z-score [1] | PBM binding z-score [2] | PBM binding z-score [3] | PBM binding z-score [4] | PBM binding z-score [5] | PBM binding z-score [6] | PBM binding z-score [7] | PBM binding z-score [8] | PBM binding z-score [9] | PBM binding z-score [10] | PBM binding z-score [11] | PBM binding z-score [12] | PBM binding z-score [13] | PBM binding z-score [14] | PBM binding z-score [15] | PBM binding z-score [16] | PBM binding z-score [17] | PBM binding z-score [18] | PBM binding z-score [19] | PBM binding z-score [20]
1 | TAGCCTAGGTCAGATCGGGCCAGTAGACGCTATA | 2.39 | 0.985 | -0.414 | 0.183 | -0.713 | 1.45 | 0.406 | 0.586 | -0.637 | 0.224 | 0.0206 | 1.03 | -0.87 | -1.34 | 0.0238 | 0.619 | -0.847 | 0.622 | -1.52 | 2.99
2 | ATATGAAGGTTACATCCGGGTCATTCAGGCTATG | 2.82 | 4.87 | 1.86 | 3.51 | 0.71 | 3.69 | 2.35 | 2.52 | 1 | 1.58 | 2.04 | 3.33 | 1.37 | 1.68 | 3.27 | 4.21 | 2.67 | 4.2 | 0.977 | 3.16
3 | CCAGACAGGTGAAAGGTAACTAAGTCTGGTACGC | 0.301 | 0.559 | -0.431 | 0.84 | -0.415 | 3.31 | 5.33 | 6.03 | 4.37 | 6.14 | 1.58 | 2.54 | -0.18 | -0.253 | 0.909 | 0.819 | 0.101 | 1.81 | 0.324 | 1.14
4 | CCTCGGAGGACAACAGTAGGTCAGAGCTGCCAGA | 0.249 | 0.959 | 1.04 | 0.175 | -0.765 | 1.37 | 0.475 | 0.552 | -0.754 | 0.0572 | 1.42 | 2.02 | -1.19 | -2.12 | 0.785 | 0.462 | -0.203 | 0.798 | -0.275 | 2.05
5 | CTTCCAAGGTCAAGGTCAGTGAAAGAGACTCGAA | 7.44 | 6.06 | 1.86 | 4.85 | 1.61 | 6.31 | 6.43 | 6.37 | 3.11 | 5.13 | 3.34 | 4.97 | 0.569 | 0.303 | 3.58 | 4.76 | 1.05 | 5.07 | 0.686 | 5.83
6 | CCTACTGGGCCGTCAGGTCATTGATATCAACGTT | 1.31 | 0.772 | 0.809 | 1.21 | -0.585 | 1.71 | 0.704 | 1.92 | 0.179 | 1.15 | 1.17 | 2.14 | -0.782 | -0.667 | 0.741 | 1.33 | 0.502 | 1.53 | 0.0542 | 1.66
7 | ACTTACGGGTCAACGAGGTTAAAGCACGCGTATA | 7.3 | 5.07 | 0.882 | 4.97 | 0.527 | 6.09 | 6.14 | 5.57 | 2.44 | 4.29 | 3.22 | 4.19 | 0.985 | 1.02 | 2.28 | 5.38 | 3.33 | 5.36 | 0.479 | 4.53
8 | GGATCGAGGGCAAGTTGATAGCAGAGTTTGATGG | 0.982 | 0.317 | -0.184 | 0.122 | 0.0808 | 1.42 | 0.962 | 0.758 | 0.0505 | 0.387 | 3.34 | 2.56 | -0.16 | -0.137 | 1.07 | 0.76 | 0.825 | 0.165 | 0.158 | 2.49
9 | CGAACTAGGACATTGACAGGACAGTGAATAGTAA | -0.0957 | -0.0769 | 0.0961 | -0.38 | -0.79 | 0.451 | 0.933 | 0.247 | 0.384 | 0.344 | 4.34 | 3.36 | 1.39 | 0.241 | 0.296 | -0.136 | 0.135 | -0.244 | -0.0168 | 0.136
10 | GGAACGAGGGCAAAATTGATAGCATCTGTCGACG | 0.343 | 0.168 | -0.325 | 0.129 | -0.58 | 1.03 | 1.22 | 1.52 | 0.191 | 0.732 | 3.25 | 2.12 | 0.369 | -0.0358 | 0.19 | 0.226 | -0.165 | 0.355 | -0.196 | 1.57
11 | TCGAGTTGGTTAGTCGGGGCATTCAGCCAACATA | 0.0149 | -0.0453 | -0.453 | 0.513 | -0.685 | 0.218 | -0.686 | 0.5 | 1.2 | 0.81 | 0.597 | 0.172 | -0.755 | -0.529 | -0.2 | 0.148 | 0.163 | 0.142 | -0.783 | 0.122
12 | TCTGCTAGGTCAGCTGGTCAGCTAACGAGCTGCC | 1.35 | 0.826 | -1.11 | 0.287 | -0.343 | 1.95 | 0.828 | 1.78 | 1.12 | 1.23 | 2.65 | 2.82 | -0.25 | -0.593 | 0.0537 | 0.279 | -1.58 | 0.872 | -1.54 | 3.64
13 | TCAAGTTGGTCACGGAGGTCACACACGACGGGTA | 3.09 | 3.76 | 2.38 | 3.17 | 0.603 | 4.18 | 3.94 | 3.95 | 3.52 | 3.47 | 2.45 | 3.99 | 1.48 | 0.93 | 2.72 | 4.35 | 1.65 | 4.61 | 1.86 | 3.98
14 | CCTCGGAGGACAGAAGGGCAGAGCTGTCCGCTTT | -0.424 | -0.658 | -0.967 | -0.952 | -1.04 | -1.11 | -0.572 | -0.994 | -1.32 | -1.13 | -0.39 | -0.863 | -1.35 | -1.74 | -0.82 | -0.857 | -0.749 | -0.782 | -0.361 | 1.2
15 | ATACCAAGTTGATCGTGAGGTCGTTGATACTAAC | 1.48 | 1.03 | 0.823 | 1.31 | 0.171 | 1.22 | 0.148 | 0.229 | 0.0312 | 0.0356 | -0.0424 | -0.015 | 0.231 | 0.701 | 1.02 | 2.78 | 1.61 | 1.78 | 1.04 | 0.897
